# Experimental data: PubChem BioAssay AID488969 (Vanderbilt High Throughput Screening Facility, 2010)
# Over roughly 110,000 compounds, “z-score” has its median near -0.1; the highest 2% begin near 2. The sample holds the highest values, similar compounds and a random draw of the others, so the mix is not that of the screen. Activity calls are given as the source filed them.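 Rule for the calls: active = z-score in the third read window above 3 or below -3; inactive = the rest.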
# Target: Metabotropic glutamate receptor 8 (Rattus norvegicus) (UniProt P70579)
# Experiment: mGluR8 Gi/Go-coupled signaling modulation – cell-based, rat, thallium flux, HTS, primary screen (AID 488969)
# Settings: HEK293 rat mGluR8, GIRK (G protein-gated inwardly rectifying potassium channel) thallium flux, FluoZin2; at 10 µM; stronger effect = higher value; submaximal glutamate (EC20) added with thallium
# Sequence of Metabotropic glutamate receptor 8 (Rattus norvegicus) (P70579 whole entry, looked up): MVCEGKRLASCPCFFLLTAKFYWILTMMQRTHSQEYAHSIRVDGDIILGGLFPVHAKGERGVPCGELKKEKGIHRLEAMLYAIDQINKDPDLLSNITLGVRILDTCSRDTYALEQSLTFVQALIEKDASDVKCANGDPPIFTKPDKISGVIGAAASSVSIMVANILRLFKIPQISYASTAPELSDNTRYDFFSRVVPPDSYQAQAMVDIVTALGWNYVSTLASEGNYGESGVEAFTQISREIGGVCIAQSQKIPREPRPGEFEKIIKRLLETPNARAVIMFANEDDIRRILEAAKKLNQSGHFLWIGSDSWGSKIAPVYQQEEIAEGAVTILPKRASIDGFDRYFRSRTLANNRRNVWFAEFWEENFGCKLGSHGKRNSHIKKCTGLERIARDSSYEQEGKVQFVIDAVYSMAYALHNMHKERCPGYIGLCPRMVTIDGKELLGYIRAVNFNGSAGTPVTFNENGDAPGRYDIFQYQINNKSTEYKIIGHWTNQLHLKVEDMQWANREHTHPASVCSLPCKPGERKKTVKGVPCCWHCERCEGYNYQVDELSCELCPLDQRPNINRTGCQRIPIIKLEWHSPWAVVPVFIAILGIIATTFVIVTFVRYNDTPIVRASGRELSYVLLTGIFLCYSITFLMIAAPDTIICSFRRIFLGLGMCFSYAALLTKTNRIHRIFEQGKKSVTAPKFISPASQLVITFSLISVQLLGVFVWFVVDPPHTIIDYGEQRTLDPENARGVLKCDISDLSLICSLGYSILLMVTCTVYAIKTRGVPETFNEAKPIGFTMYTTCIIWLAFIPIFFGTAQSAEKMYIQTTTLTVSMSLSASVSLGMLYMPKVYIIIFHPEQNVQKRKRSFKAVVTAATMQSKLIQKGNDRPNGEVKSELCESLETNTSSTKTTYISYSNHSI
row,SMILES,z-score
1,COc1ccccc1NC(=O)N(Cc1ccco1)Cc1cc2ccc(C)c(C)c2[nH]c1=O,-1.77
2,Cc1cc(NC(=O)c2cc3ccccc3oc2=O)no1,0.0723
3,Cc1ccc(OCC(=O)NNC(=O)c2cccnc2)cc1,0.0457
4,CCN1CCN(C(=O)Nc2cccc3ccccc23)CC1,-0.222
5,CN(C(=S)Nc1ccc(SC(F)F)cc1)c1ccc(O)cc1,0.142
6,CC(=O)Nc1nnc(-c2ccc3c(c2)CCCC3)o1,0.0154
7,COc1cc(NC(=S)Nc2cccnc2)cc(OC)c1OC,-0.192
8,CCCCOc1ccc(C(=O)N2CC(C)OC(C)C2)cc1 (stereo unspecified),-0.154
9,CCCC1CC(CSC(=N)N)OC1=O (stereo unspecified),-0.478
10,Cc1nnc(NC(=O)c2ccco2)s1,3.93 (active)
11,O=C(Cc1csc(Nc2nc(=S)[nH]c3ccccc23)n1)NCc1ccc(Cl)cc1,7.05 (active)
12,CCOC(=O)c1c(-c2ccccc2)nnn1-c1nc(OC)nc(N2CCOCC2)n1,-0.476
13,Cc1ccc(NC(=S)NNC(=O)c2cn(C)nc2C)cc1,0.188
14,COC(=O)c1ccc(C(=O)OC)c(NC(=O)CSc2ccccn2)c1,-0.644
15,Cn1c(=O)c2c(O)cc(=O)[nH]c2n(-c2ccccc2)c1=O,-0.00781
16,CC/C(=N\NC(=S)Nc1ccc(OC)cc1)c1ccc(OC(F)F)cc1,7.5 (active)
17,Cc1cccc(-n2cc(-c3ccc([N+](=O)[O-])cc3)[nH]c2=S)c1,0.401
18,Cc1cc(C)nc(/N=C(\N)Nc2ccc([N+](=O)[O-])cc2)n1,-0.477
19,COc1ccc(S(=O)(=O)CCc2nnc(NC(=O)c3cccs3)s2)cc1,-0.075
20,O=Cc1cn(-c2ccccc2)nc1-c1ccc2c(c1)OCCO2,-1.11
21,Cc1ccc(SCCNC(=O)c2ccccc2C)cc1,-0.0405
22,O=C(CCc1ccc(S(=O)(=O)N2CCOCC2)cc1)N1CCCC1,2.62
23,CC(C)n1c(N2CCN(CC(=O)NCc3cccs3)CC2)nc2ccccc21,-0.0505
24,CCN1C(c2ccccc2)=C(c2ccccc2)S/C1=C/C=C1\SC(=S)N(C)C1=O,-0.0724
25,Nc1nc2n(n1)C(c1cccs1)CC(c1ccc(F)cc1)N2 (stereo unspecified),6.13 (active)
26,COC(=O)c1ccccc1NC(=O)CN(c1ccccc1)S(=O)(=O)N(C)C,-1.07

row,SMILES,z-score
1,Cc1ccc(-c2n[nH]c(=S)n2/N=C\c2ccco2)cc1,-0.16
2,Cc1cc(C)cc(SCc2noc(C(=O)NCC3CCCO3)c2C(=O)O)c1 (stereo unspecified),-0.238
3,O=C(Nc1cnc2ccccn2c1=O)c1ccc(F)cc1,-0.0283
4,O=C(c1ccccc1)N1CCCC(c2nc3c(nnn3Cc3ccccc3)c(=O)[nH]2)C1 (stereo unspecified),-0.398
5,CC(C)NC(=S)NC(=O)c1ccc(-c2ccccc2)cc1,0.201
6,CCN(CC)CCNC(=O)c1c(C)n(-c2ccccc2)c2cc(Br)c(OC)cc12,2.84
7,O=C(NCCCN1CCCCC1)c1ccc2c(c1)NC(=O)C(N1CCCCC1)S2 (stereo unspecified),0.905
8,Cc1nnc(SCc2nc(N)nc(Nc3ccccc3)n2)s1,-0.209
9,COc1cc(NC(=O)c2ccco2)ccc1NC(=O)C(C)C,0.332
10,COC(=O)c1ccccc1NC(=O)C1CC(c2ccccc2O)=NO1 (stereo unspecified),2.57
11,Cc1c(NC(=O)C2CC=CCC2C(=O)O)c(=O)n(-c2ccccc2)n1C (stereo unspecified),2.16
12,CSc1ncc(Cl)c(C(=O)NCc2ccc3c(c2)OCO3)n1,0.575
13,Cc1ccc(NC2=C(Cl)C(=O)OC2NC(=O)c2ccccc2)cc1 (stereo unspecified),-0.201
14,CC(C)(C)c1nnc(N/N=C/c2ccccc2O)n(N)c1=O,-0.149
15,CCN(CC)C(=O)CSc1nnc(-c2ccccc2)c(-c2ccccc2)n1,-0.489
16,NC(=O)CSc1ncc(-c2ccccc2)[nH]1,0.142
17,COC(=O)C1CCN(C(=O)CSc2ccccc2)CC1,-0.196
18,CC(C)CC(=O)CN1C(=O)C2(OCCO2)c2ccccc21,6.5 (active)
19,COc1ccc(NS(=O)(=O)c2c(C)n(C)c(=O)n(C)c2=O)cc1OC,-0.0428
20,CCc1nnc(NC(=O)C2COc3ccccc3O2)s1 (stereo unspecified),0.0066
21,C=C(C)c1cccc(C(C)(C)NC(=O)Nc2ccc(C)cn2)c1,-0.34
22,O=S(=O)(c1ccccc1)n1nc(-c2ccccc2)nc1NCc1ccco1,-0.0427
23,Cc1ccc(C(=O)NC(C)c2ccc(F)cc2)cc1 (stereo unspecified),-0.249
24,BrC(/C=N/Nc1nc(N2CCOCC2)nc(N2CCOCC2)n1)=C/c1ccccc1,-0.171
25,CCOC(=O)Cc1csc(NC(=O)c2cccc(OC)c2)n1,0.0443
26,CCn1nnnc1SCC(=O)N(C1CCCCC1)C1CCCCC1,-0.262

row,SMILES,z-score
1,Cc1cccc(/C=C/C(=O)c2cc(Br)ccc(=O)c2O)c1,2.75
2,O=C(CSc1nc(-c2ccc(F)cc2)cs1)N1CCOCC1,3.29 (active)
3,O=C(Nc1ccccn1)C12CC3CC(C1)CC(C(=O)Nc1ccccn1)(C3)C2,0.332
4,Cc1sc2nc(C(C)C)nc(SCC(=O)NCc3ccco3)c2c1C,17 (active)
5,COC(=O)C1(S(=O)(=O)c2cc(Br)cc3c2N(C(C)=O)CC3)CC1,-0.117
6,Cc1c(NC(=O)/C(C#N)=C/c2c(Oc3ccccc3)nc3ccccn3c2=O)c(=O)n(-c2ccccc2)n1C,1.16
7,O=C(Nc1ccccc1)c1cnc2n(c1=O)CCS2,-0.146
8,CCC(c1nnnn1CCOC)N(Cc1cc2c(C)cc(C)cc2[nH]c1=O)CC1CCCO1 (stereo unspecified),-0.203
9,CCOC(=O)Cn1c(C)cc(=O)c2cccc(C)c21,-0.0778
10,COc1ccc(CC(=O)N/N=C/c2cccn2-c2ccc([N+](=O)[O-])cc2)cc1OC,-0.892
11,CCc1nnc(NS(=O)(=O)c2ccc(NC(=S)NC(=O)c3ccc(F)cc3)cc2)s1,0.102
12,CCOC(=O)Nc1ccc(S(=O)(=O)Nc2cc(C)nc(C)n2)cc1,-0.12
13,Cc1ccc(NC(=O)CSc2nccn2Cc2ccccc2)cc1C,-0.465
14,CCc1ccc(C(C(=O)NCc2ccc(OC)cc2)N(CCOC)C(=O)Cc2cccs2)cc1 (stereo unspecified),-0.37
15,CCN(CC)C(=O)c1cc2cc(Br)ccc2oc1=O,0.312
16,CCOC(=O)C1=C(C)NC2=C(C(=O)CC(c3ccc(OC)c(OC)c3)C2)C1c1ccc(C)o1 (stereo unspecified),4.89 (active)
17,CC1(C)CC(c2csc(N)n2)CCO1 (stereo unspecified),0.945
18,O=c1oc2ccccc2cc1-c1csc(NN=C2CCCC2)n1,-0.3
19,CC(C)COC(=O)c1cc(=O)[nH]c2ccccc12,1.23
20,COc1ccc(N(CC(=O)N2c3ccccc3CC2C)S(=O)(=O)c2c(C)nn(C)c2C)cc1 (stereo unspecified),-0.0129
21,COc1ccc(Cl)cc1C(=O)CSc1nnnn1C1CCCCC1,-0.333
22,COCCNC(=O)c1onc(CSc2ccc(C)c(C)c2)c1C(=O)O,-0.0285
23,COC(=O)c1sccc1NC(=O)CSc1ccccc1NS(=O)(=O)c1ccccc1Cl,3.17 (active)
24,CC(=O)c1cn(CC(=O)NCc2cccnc2)c2ccccc12,0.276
